# Records with an inconclusive call do not appear. A call without a number means that no potency is given here. The source made the active and inactive calls. Calls come from the whole dose curve; as a rule, active = well fitted curve in the direction sought with a large enough effect; inconclusive = small, poorly fitted or top-dose-only effect, or another doubt; inactive = no such curve, though single readings can be large; an effect the other way counts as inactive or inconclusive.
# Legend:
# [1] = A2780 Cisplatin Sensitive Ovarian Cancer Cell Toxicity qHTS against the NCATS CANVASS Library (AID 1347353); note: nearly all actives have a fitted effect of over 60% in size; note: potency is the fitted concentration of half-maximal effect
# Summary of the method: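 Cisplatin-sensitive A2780 ovarian cells (750/well) received compound in 11 concentrations, and were incubated 72 h at 37 °C. ATP content was measured by ATPLite luminescence; bortezomib served as control.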
# [2] = HEK-293 Cancer Cell Toxicity qHTS against the NCATS CANVASS Library (AID 1347355); note: nearly all actives have a fitted effect of over 65% in size; note: potency is the fitted concentration of half-maximal effect; for outcome: series mostly up to about 46 µM
# Summary of the method: (§1)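 Toxicity was measured as CellTiter-Glo luminescence after 72 h exposure to an 11-point compound series. Compound was added to 1000 cells/well 4 h after seeding.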
# [3] = HPAF-II 24hr Apoptosis Induction qHTS against the NCATS CANVASS Library (AID 1347356)
# Summary of the method: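 Caspase-Glo 3/7 luminescence, read after 15 min room-temperature development, measures apoptosis in HPAF-II cells treated 24 h at 37 degrees C with an 11-point concentration series; 500 cells/well; doxorubicin control.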
# [4] = KB-8-5-11 Cancer Cell Toxicity qHTS against the NCATS CANVASS Library (AID 1347364); note: nearly all actives have a fitted effect of over 75% in size; note: potency is the fitted concentration of half-maximal effect
# Summary of the method: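 Viability read as CellTiter-Glo luminescence after 72 h at 37 °C, 5% CO2. 11-point compound series on 500 KB-8-5-11 cells/well in DMEM/10% FBS. Follow-up plating included 1 uM tariquidar in the medium.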
# [5] = SDT Cancer Cell Toxicity qHTS against the NCATS CANVASS Library (AID 1347365); note: nearly all actives have a fitted effect of over 60% in size; note: potency is the fitted concentration of half-maximal effect
# Summary of the method: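 Cytotoxicity taken from CellTiterGlo ATP luminescence after 72 hr at 37C, 5% CO2. Canine glioma line SDT, 500 cells/well, treated at 11 concentrations; bortezomib dose series as control.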
# [6] = qHTS for ATAD5 Agonist screened against the NCATS CANVASS Library (AID 1347367)
# Summary of the method: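 Luminescence read-out: ATAD5-driven luciferase in stably transfected HEK 293T cells, which rises post-transcriptionally with DNA damage. Cells were exposed 16hr at 37C to test compound; a CellTiter-Fluor fluorescence read (1hr) measured viability first.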
# [7] = qHTS for Hypoxia signaling pathway (HIF-1) antagonists against the NCATS CANVASS Library (AID 1347374); note: nearly all actives have a fitted effect of over 60% in size; note: potency is the fitted concentration of half-maximal effect
# Summary of the method: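 Antagonism scored as loss of CoCl2-driven (60 uM stock added) HRE beta-lactamase signal, read by CCF4 FRET at 460/530 nm. Compounds were tested in an 11-point series on ME-180 reporter cells for 17 hrs at 37C, with parallel CellTiter-Glo cytotoxicity.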
# [8] = qHTS for Hypoxia signaling pathway (HIF-1) agonists against the NCATS CANVASS Library (AID 1347375)
# Summary of the method: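 Beta-lactamase reporter under HRE control in ME-180 cells; compounds (11-point qHTS series) added after 5 hrs plating, then 17 hrs at 37C. FRET substrate read after 2 hr; same-well CellTiter-Glo luminescence gave viability and normalization.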
# [9] = Cytotoxicity qHTS for assessment of Hepg2 cells membrane integrity screened against the NCATS CANVASS Library (AID 1347387)
# Summary of the method: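 Membrane damage quantified as fluorescent LDH-release signal (ex 560, em 590 nm) in HepG2 cells treated 5 hr at 37C. qHTS format, 11 concentrations spanning 0.59 nM - 46 uM final, cells plated at 2000 per well the night before.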
# [10] = qHTS for inhibitors of ER calcium dysfunction: SERCaMP assay screened against the NCATS CANVASS Library (AID 1347393); note: nearly all actives have a fitted effect of over 40% in size; note: potency is the fitted concentration of half-maximal effect
# Summary of the method: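 Thapsigargin-induced ER calcium depletion drives GLuc-SERCaMP secretion from SH-SY5Y cells; compounds given 16 h beforehand were scored by lowered coelenterazine luminescence after 4 h challenge.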
# [11] = Vero-766 cells viability qHTS against the NCATS CANVASS Library: Counterscreen for Zika virus inhibition assay (AID 1347394); note: nearly all actives have a fitted effect of over 60% in size; note: potency is the fitted concentration of half-maximal effect
# Summary of the method: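 CellTiter-Glo luminescence, lower signal indicating cytotoxicity. Vero 766 cells without Zika virus, 1000 cells/well, plated overnight, then treated 72 h at 37C across an 11-point series.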
# [12] = Viability qHTS for inhibitors of the SERCaMP assay screened against the NCATS CANVASS Library (AID 1347400); note: nearly all actives have a fitted effect of over 70% in size; note: potency is the fitted concentration of half-maximal effect
# Summary of the method: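 CellTiter-Glo luminescence measured cytotoxicity after 48 h at 37C of compound treatment (11-point series). Cells were SH-SY5Y-GLuc SERCaMP MJH297 derivatives, seeded at 1000 per well 4 h beforehand.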
# [13] = Redox Reaction Profiling qHTS: Assay Interference Panel against the NCATS CANVASS Library (AID 1347401)
# Summary of the method: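 Redox-cycling liability assessed as DTT-driven conversion of resazurin (5 uM, with 200 uM DTT, HEPES pH 7.3) to fluorescent resorufin. Fluorescence at 525/598 nm measured initially and after 15 min dark incubation.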
# [14] = HPAF-II Cancer Cell Toxicity qHTS against the NCATS CANVASS Library (AID 1347346); note: nearly all actives have a fitted effect of over 55% in size; note: potency is the fitted concentration of half-maximal effect
# Summary of the method: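 Cytotoxicity read-out was CellTiter-Glo luminescence after 72 h at 37 degrees C exposure of HPAF-II cells (1000/well) to compounds in an 11-point titration.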
# [15] = UWB1.289-WTBRCA1 Cancer Cell Toxicity qHTS against the NCATS CANVASS Library (AID 1347354); note: potency is the fitted concentration of half-maximal effect
# Summary of the method: as §1
# [16] = qHTS for activators of Nrf2/ARE signaling pathway screened against the NCATS CANVASS Library (AID 1347391); note: nearly all actives have a fitted effect of over 60% in size; note: potency is the fitted concentration of half-maximal effect
# Summary of the method: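 Eleven-point qHTS, 16 h treatment of HepG2 cells carrying an ARE-driven beta-lactamase reporter; CCF4 ratio read (405 nm excitation, 460 and 530 nm emission), with CellTiter-Glo ATP luminescence for viability.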
# [17] = OV-SAHO Cancer Cell Toxicity qHTS against the NCATS CANVASS Library (AID 1347348); note: nearly all actives have a fitted effect of over 55% in size; note: potency is the fitted concentration of half-maximal effect
# Summary of the method: (§2)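 Cells were seeded at 1000 per well, allowed 4 h at 37 degrees C/5% CO2, then pin-treated with an 11-point compound series. After 72 h, viability was read as CellTiter-Glo luminescence following 15min at room temperature.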
# [18] = Panc-1005 Cancer Cell Toxicity qHTS against the NCATS CANVASS Library (AID 1347349); note: nearly all actives have a fitted effect of over 60% in size; note: potency is the fitted concentration of half-maximal effect
# Summary of the method: as §2
# [19] = COV-362 Cancer Cell Toxicity qHTS against the NCATS CANVASS Library (AID 1347352); note: potency is the fitted concentration of half-maximal effect
# Summary of the method: as §1
# [20] = qHTS for activators of dead-cell proteases activity screened against the NCATS CANVASS Library (AID 1347392);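 note: luminescence from protease leaking out of membrane-damaged cells cleaving impermeant substrate; rising signal means more cytotoxicity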
# Summary of the method: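 Luminescent dead-cell protease readout (AAF-aminoluciferin, 15 min, room temperature) after 5 h compound treatment of HepG2 cells (2000/well, pre-attached 18 h). Eleven concentrations.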
Compound,Potency [1],Potency [2],outcome [3],Potency [4],Potency [5],Potency [6],Potency [7],outcome [8],outcome [9],Potency [10],Potency [11],Potency [12],Potency [13],Potency [14],Potency [15],Potency [16],Potency [17],Potency [18],Potency [19],Potency [20]
COc1cc(C2C3=C(Cc4cc5c(cc42)OCO5)C(=O)OC3)cc(OC)c1OC (centres undefined),0.0833 µM (active),0.059 µM (active),inactive,0.105 µM (active),0.118 µM (active),inactive,inactive,inactive,inactive,inactive,0.186 µM (active),0.0604 µM (active),inactive,,,,,,,
CC[C@@H]1[C@H](C)[C@H](c2cc(OC)c(OC)cc2OC)[C@@H](C)[C@H](c2cc(OC)c(OC)cc2OC)[C@]12C=C(OC)C(=O)C=C2OC,,26.4 µM (active),inactive,,,inactive,,,,,20.9 µM (active),,inactive,18.8 µM (active),inactive,inactive,,,,
C=C(Cl)[C@](Cl)(CBr)CC[C@@H](Br)C(C)(C)Cl,,9.35 µM (active),inactive,9.35 µM (active),,,,,,,,inactive,inactive,6.68 µM (active),18.8 µM (active),,inactive,3.75 µM (active),inactive,
O=C1OC(CCO)c2cccc(O)c21 (centres undefined),inactive,inactive,,inactive,,inactive,inactive,inactive,inactive,inactive,inactive,inactive,inactive,inactive,inactive,inactive,inactive,inactive,inactive,inactive
C[C@H]1CCC2(OC1)O[C@H]1C[C@H]3[C@@H]4CC(=O)[C@]5(O)C[C@H](O)CC[C@@]5(C)[C@H]4CC[C@@]3(C)[C@H]1[C@H]2C (some centres undefined),,,inactive,,,,,inactive,inactive,,,,inactive,,,2.09 µM (active),inactive,,inactive,inactive
C/C=C/c1cc2c(c(=O)o1)C(=O)[C@@H](O)[C@H](C)O2,2.35 µM (active),9.35 µM (active),inactive,,10.5 µM (active),,14.9 µM (active),inactive,inactive,,inactive,34 µM (active),,,,4.67 µM (active),16.7 µM (active),13.3 µM (active),,
C=CC(C)(C)C(=O)[C@@H](C)[C@@H]1CC[C@@](C)(C=C)O1,inactive,inactive,inactive,inactive,inactive,,inactive,inactive,inactive,inactive,inactive,inactive,inactive,inactive,inactive,inactive,inactive,inactive,inactive,
C=C[C@]1(C)CC[C@@H]([C@H](C)C(=O)/C=C/C(C)(C)O)O1,,,inactive,inactive,,inactive,inactive,inactive,inactive,,inactive,,inactive,inactive,inactive,16.6 µM (active),,inactive,inactive,inactive
C=C1C[C@H]2O[C@@H]3[C@@H]4[C@H](CC[C@@](C)(O)[C@@H]42)[C@H](C)COC3(C)[C@@H](OC(=O)CCCCCCC)C[C@H]1O (some centres undefined),,23.5 µM (active),inactive,,,inactive,,inactive,,,,inactive,inactive,,inactive,20.9 µM (active),,,,inactive
C=C1C(=O)O[C@H]2[C@H]1CCC(C)=C1CC[C@@](C)(O)[C@@H]12,4.18 µM (active),9.35 µM (active),inactive,23.5 µM (active),26.4 µM (active),inactive,,,inactive,2.72 µM (active),inactive,42.8 µM (active),,,,0.186 µM (active),18.8 µM (active),16.8 µM (active),16.7 µM (active),inactive
O=Cc1ccc2n1C[C@]1(OC2)O[C@H](CO)[C@@H](O)[C@@H]1O,inactive,inactive,inactive,inactive,inactive,inactive,inactive,,,inactive,inactive,inactive,inactive,inactive,inactive,inactive,inactive,inactive,inactive,inactive
COc1c(O)cc(O)c2c(=O)cc(-c3ccccc3)oc12,,inactive,inactive,,inactive,inactive,10.6 µM (active),,inactive,inactive,,inactive,,inactive,inactive,,inactive,inactive,inactive,inactive
C[C@@]12CCC[C@@](C)(C(=O)OP(=O)(O)OC[C@H]3O[C@@H](n4cnc5c(N)ncnc54)[C@H](O)[C@@H]3O)[C@H]1C[C@@H](O)[C@@]13C[C@@H](CC[C@@H]21)[C@](C)(O)C3,inactive,inactive,inactive,inactive,,,,inactive,,inactive,inactive,inactive,,4.73 µM (active),,inactive,inactive,inactive,inactive,inactive
O=C1CCC(=O)N(O)CCCCCNC(=O)CCC(=O)N(O)CCCCCNC(=O)CCC(=O)N(O)CCCCCN1,26.4 µM (active),,inactive,inactive,4.18 µM (active),inactive,inactive,,,inactive,,,,7.49 µM (active),inactive,inactive,11.8 µM (active),8.41 µM (active),,inactive

# — PubChem BioAssay (NCATS)
